Measurements as given in PubChem BioAssay (NCI).
This is part of a sample that, as a whole, favours compounds with a hit. Of some 83,000 tested, about 20% had one in any assay.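 Plates (96-well) were seeded with cells, treated with compound at one concentration, and incubated for 48 hours before percent growth was determined.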 Values without a mark were called inactive. The source made the active and inactive calls. Rule for the calls: active = growth percent below 10; inactive = the rest.

tested on: TK-10 renal; assay: NCI-60 one-dose screen, 48 h (100 = growth as untreated, 0 = no growth, -100 = all killed); settings: 10 µM unless noted

| Compound | growth |
| --- | --- |
| CCN(CC)CCOc1ccccc1-n1c(C)ccc1-c1ccccc1 | 85.2% |
| Cn1cc(-c2csc(-c3c[nH]c4ncccc34)n2)c2cc(Br)cnc21 | -21.8% (active) |
| COc1ccc(/C=C2\NC(=S)NC2=O)cc1 | 113% |
| Nc1ccccc1-c1ccc([N+](=O)[O-])cc1 | 72.7% |
| Cc1cc(NC(=O)c2ccc(N)cc2)ccc1N=Nc1ccc2c(O)c(N=Nc3ccc(Cl)c(S(=O)(=O)O)c3)c(S(=O)(=O)O)cc2c1 | 73% |
| CC[N+](CC)(CCOCCOCC[N+](CC)(CC)Cc1ccc([N+](=O)[O-])cc1)Cc1ccc([N+](=O)[O-])cc1 | 95% |
| CCC(c1ccccc1)c1noc(CCN(CC)CC)n1 (configuration not stated) | 96.7% |
| CC(=O)Nc1ccc2c(c1)Cc1c(F)c(F)c(F)c(F)c1-2 | 84.7% |
| OC(Cc1cccnc1)c1ccccc1 (configuration not stated) | 109% |
| C/C(=N/N=C(N)N)c1ccc(N)cc1 | 104% |
| O=C(O)c1ccccc1C(=O)OC1CCCC2CCCC21 (configuration not stated) | 116% |
| CN1CCCC1c1cccnc1 (configuration not stated) | 132% |
| COc1c(O)cc2oc3cc(O)c(CC=C(C)C)c(O)c3c(=O)c2c1C/C=C(\C)CCC=C(C)C | 37.3% |
| Nc1nc(SCc2ccccc2Cl)c(-c2ccccc2)c(SCc2ccccc2Cl)n1 | 97.7% |
| CO[C@H]1/C=C/O[C@@]2(C)Oc3c(C)c(O)c4c(O)c(c(/C=N/N5C(C)CN(Cc6ccccc6)CC5C)c(O)c4c3C2=O)NC(=O)/C(C)=C\C=C\[C@H](C)[C@H](O)[C@@H](C)[C@@H](O)[C@@H](C)[C@H](OC(C)=O)[C@@H]1C (some centres not stated) | 69.1% |
| CCOC(=O)C(C(C)=O)c1nc2sc3cc(Cl)ccc3n2c(=N)c1C#N (configuration not stated) | 157% |
| COc1ccc(-c2nn(-c3cccc(Cl)c3)cc2C2CC(c3ccccc3)=NN2C(C)=O)cc1 (configuration not stated) | 62.8% |
| CCS(=O)(=O)OCCCl | 97.7% |
| O=C1Nc2ccc(F)cc2/C1=C/c1nc(-c2ccc(F)cc2)n2ccccc12 | 120% |

| Compound | growth |
| --- | --- |
| Cc1c(C(N)=O)sc2ncn(Cc3ccccc3)c(=O)c12 | 87.8% |
| Nc1nc2ncc(CCNc3ccc(C(=O)NC(CCC(=O)O)C(=O)O)cc3)nc2c(=O)[nH]1 (configuration not stated) | 107% |
| COc1cccc2c1C(=O)c1c(O)c3c(c(O)c1C2=O)C[C@@](O)(/C(C)=N/NC(=O)c1cccc([N+](=O)[O-])c1)C[C@@H]3OC1CC(N)C(O)C(C)O1 (some centres not stated) | -33.8% (active) |
| NC(=O)NN=C(C1CC1)C1CC1 | 101% |
| C[n+]1ccc(Nc2ccc(NC(=O)c3ccc(Nc4cc[n+](C)c5ccc(N)cc45)cc3)cc2)cc1 | 108% |
| COc1cc(OC)c2cc(C(=O)O)c(=O)oc2c1 | 90.6% |
| CCOc1ccccc1C(=O)OCC(=O)Nc1cccc(S(=O)(=O)N(C)C)c1 | 169% |
| S=C(Nc1ccc(C2=NCCN2)cc1)Nc1ccc(C2=NCCN2)cc1 | 100% |
| S=c1[nH]nc2sc3ccccc3n12 | 126% |
| Cn1c(N)c(N=O)c(=O)[nH]c1=O | 101% |
| Cc1ccc(C(=O)Nc2ccc(Cl)cc2C(=O)NCc2ccccc2)cc1 | 105% |
| O=[N+]([O-])c1ccc2c(c1)S(=O)c1cc([N+](=O)[O-])ccc1N2 | 110% |
| Nc1ccc2c3c(cccc13)-c1ccccc1-2 | 116% |
| CC(c1cc(Cl)ccc1O)c1cc(Cl)ccc1O | 90.7% |
| Nc1ccc2c(c1)/C(=N/O)c1cc([N+](=O)[O-])ccc1-2 | 57.6% |
| Nc1cc(Cl)c(S(N)(=O)=O)cc1S(N)(=O)=O | 97.5% |
| O=C(CSc1nc2c(n1Nc1ccccc1)-c1ccccc1SC2)Nc1nc(-c2ccc(Cl)cc2)cs1 | 110% |
| Cc1cc(O)c2c(c1)C[C@H]1[C@@H]3CC[C@H]4CC(=O)CC[C@]4(C)[C@H]3CC(=O)[C@]21C | 92.5% |
